# Values joined by “and” are separate entries in the source; they are usually repeats but may differ in a detail not shown here. Equal entries are not always repeated. For some of these results: Results with a measured potency or affinity are listed apart.
# Tests used:
# Parameters in all cases: scale not given: direction of the effect not stated beside the values
# [1] = target: Protein translocase subunit SecA (Escherichia coli (strain K12)) (UniProt P10408); assay: Assay to Identify E. coli SecA ATPase Inhibitors; format: functional; conditions: 30 µM
# [2] = target: T1, Ubiquitin-activating enzyme e1, putative (Leishmania donovani (strain BPK282A1)) (UniProt E9BSI1); assay: Leishmania donovani Ubiquitin Activating Enzyme (LdE1); format: functional; conditions: 30 µM
# T1 sequence (whole entry): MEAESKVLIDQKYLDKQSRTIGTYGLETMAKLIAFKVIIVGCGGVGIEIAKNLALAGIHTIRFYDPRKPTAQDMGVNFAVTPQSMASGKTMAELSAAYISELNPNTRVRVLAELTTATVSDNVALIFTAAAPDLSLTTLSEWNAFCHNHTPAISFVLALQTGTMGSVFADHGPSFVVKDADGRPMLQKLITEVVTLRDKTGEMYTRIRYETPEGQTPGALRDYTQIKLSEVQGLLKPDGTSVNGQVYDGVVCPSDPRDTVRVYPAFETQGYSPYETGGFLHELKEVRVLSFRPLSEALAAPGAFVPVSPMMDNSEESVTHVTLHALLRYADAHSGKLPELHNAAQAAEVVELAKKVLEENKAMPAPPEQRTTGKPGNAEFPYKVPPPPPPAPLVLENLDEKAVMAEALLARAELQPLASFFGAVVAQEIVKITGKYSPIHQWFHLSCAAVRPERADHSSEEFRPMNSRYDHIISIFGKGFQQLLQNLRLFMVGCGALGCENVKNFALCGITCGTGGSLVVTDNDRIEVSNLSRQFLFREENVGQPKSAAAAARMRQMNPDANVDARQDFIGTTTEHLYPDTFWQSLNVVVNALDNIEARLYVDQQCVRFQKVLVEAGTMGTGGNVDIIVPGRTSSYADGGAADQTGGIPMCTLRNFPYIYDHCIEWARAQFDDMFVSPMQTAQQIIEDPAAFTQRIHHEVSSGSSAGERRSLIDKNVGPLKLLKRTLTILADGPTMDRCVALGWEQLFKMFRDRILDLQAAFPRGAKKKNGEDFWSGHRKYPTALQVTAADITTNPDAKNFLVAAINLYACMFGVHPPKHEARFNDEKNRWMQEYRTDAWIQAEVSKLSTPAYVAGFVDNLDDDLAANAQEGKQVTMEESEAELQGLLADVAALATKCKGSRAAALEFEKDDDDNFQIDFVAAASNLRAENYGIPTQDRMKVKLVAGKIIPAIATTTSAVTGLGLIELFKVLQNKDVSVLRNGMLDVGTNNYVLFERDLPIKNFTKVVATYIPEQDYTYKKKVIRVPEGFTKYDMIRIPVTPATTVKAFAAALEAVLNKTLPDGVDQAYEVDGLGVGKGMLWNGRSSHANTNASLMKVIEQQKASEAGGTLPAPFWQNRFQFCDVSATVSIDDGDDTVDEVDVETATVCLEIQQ
# [3] = target: AMP-activated protein kinase, AMPK (Homo sapiens) (UniProt P54646+O43741+P54619+Q9UGJ0+Q9Y478+Q13131+Q9UGI9); assay: AMP-dependent Kinase enzyme assay. An in vitro enzyme assay that detects ADP turnover that is directly proportional to AMPK activity. This uses naive AMPK that is activated during the assay with MK-8722; format: functional; conditions: 30 µM
# [4] = target: Sialic acid-binding Ig-like lectin 9 (Homo sapiens) (UniProt Q9Y336); assay: Hs-Siglec9 ALPHAscreen SOP 20170721; conditions: 10 µM
# [5] = system: Trypanosoma cruzi; assay: Trypanosoma cruzi phosphomannomutase and mannose-1-phosphate guanylyltransferase assay; format: functional; conditions: 10 µM
# [6] = target: T2, Arginase-2, mitochondrial (Homo sapiens) (UniProt P78540); assay: in vitro enzyme assay to detect the production of urea directly proportional to the activity of Arginase II; format: functional; conditions: 33.3 µM; note: in the data most compounds retested in dose-response had high values
# T2 sequence (whole entry): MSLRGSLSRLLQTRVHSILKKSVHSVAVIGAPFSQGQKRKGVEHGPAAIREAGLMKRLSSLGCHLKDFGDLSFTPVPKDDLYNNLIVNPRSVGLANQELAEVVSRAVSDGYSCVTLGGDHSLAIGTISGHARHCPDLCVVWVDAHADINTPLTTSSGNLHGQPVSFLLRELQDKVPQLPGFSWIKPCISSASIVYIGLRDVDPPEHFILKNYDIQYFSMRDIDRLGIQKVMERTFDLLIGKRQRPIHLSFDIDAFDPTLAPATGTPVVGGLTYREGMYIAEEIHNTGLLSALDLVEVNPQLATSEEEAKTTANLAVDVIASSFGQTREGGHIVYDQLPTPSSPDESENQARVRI
# [7] = system: N/A; assay: Trypanosoma cruzi proteasome luciferase counter-screen; format: functional; conditions: 9.37 µM
# [8] = organism: Homo sapiens; assay: To identify inhibition of the IFN signalling (Jak-Stat) pathway via expression of an eGFP reporter gene under the control of an IFN-stimulated response element (ISRE) containing MxA promoter.; format: functional; conditions: 30 µM
# [9] = target: T3, Tyrosyl-tRNA synthetase, putative (Trypanosoma cruzi (strain CL Brener)) (UniProt Q4DSP6); assay: Trypanosoma cruzi tyrosyl tRNA synthetase (TcYRS) _High Tyrosine SOP; format: functional; conditions: 30 µM; note: in the data most compounds retested in dose-response had high values
# T3 sequence (whole entry): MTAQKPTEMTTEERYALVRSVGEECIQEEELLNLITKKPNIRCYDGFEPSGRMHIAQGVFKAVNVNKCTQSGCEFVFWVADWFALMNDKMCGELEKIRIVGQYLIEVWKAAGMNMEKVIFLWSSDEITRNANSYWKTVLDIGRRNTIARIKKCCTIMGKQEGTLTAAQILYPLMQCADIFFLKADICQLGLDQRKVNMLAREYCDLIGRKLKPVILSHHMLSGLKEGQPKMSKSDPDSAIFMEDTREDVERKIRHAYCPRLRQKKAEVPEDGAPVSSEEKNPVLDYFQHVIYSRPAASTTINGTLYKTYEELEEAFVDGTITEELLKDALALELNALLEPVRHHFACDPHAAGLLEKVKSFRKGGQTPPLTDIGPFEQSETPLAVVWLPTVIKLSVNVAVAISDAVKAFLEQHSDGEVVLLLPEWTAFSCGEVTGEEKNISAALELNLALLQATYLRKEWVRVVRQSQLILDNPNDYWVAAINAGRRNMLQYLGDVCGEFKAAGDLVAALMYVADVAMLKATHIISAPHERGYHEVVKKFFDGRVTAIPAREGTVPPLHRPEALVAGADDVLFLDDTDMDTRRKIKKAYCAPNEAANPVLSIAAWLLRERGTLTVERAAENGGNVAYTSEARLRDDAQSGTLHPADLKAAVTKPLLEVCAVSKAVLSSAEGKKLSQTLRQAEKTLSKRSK
# [10] = target: T3, Tyrosyl-tRNA synthetase, putative (Trypanosoma cruzi (strain CL Brener)); assay: Trypanosoma cruzi tyrosyl tRNA synthetase (TcYRS) SOP; format: functional; conditions: 30 µM
# [11] = target: Chromo domain-containing protein 1 (Saccharomyces cerevisiae (strain ATCC 204508 / S288c) (Baker's yeast)) (UniProt P32657); assay: ScCHD-1 Enzyme Inhibition Assay; format: functional; conditions: 30 µM; note: in the data most compounds retested in dose-response had high values
# [12] = target: T4, Proteasome subunit beta (Trypanosoma cruzi) (UniProt O96673); assay: Trypanosoma cruzi proteasome chymotrypsin-like activity (TcProtChymo) assay.; note: in the data most compounds retested in dose-response had high values; format: functional; conditions: 9.37 µM
# T4 sequence (whole entry): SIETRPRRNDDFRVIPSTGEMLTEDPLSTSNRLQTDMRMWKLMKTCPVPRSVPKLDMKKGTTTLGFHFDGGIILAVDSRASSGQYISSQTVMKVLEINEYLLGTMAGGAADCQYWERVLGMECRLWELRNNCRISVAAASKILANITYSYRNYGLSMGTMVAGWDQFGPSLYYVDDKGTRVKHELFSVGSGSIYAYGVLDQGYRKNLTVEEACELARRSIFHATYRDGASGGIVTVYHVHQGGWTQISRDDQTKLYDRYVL
# Chain of Sialic acid-binding Ig-like lectin 9 (Homo sapiens) (Q9Y336 whole entry): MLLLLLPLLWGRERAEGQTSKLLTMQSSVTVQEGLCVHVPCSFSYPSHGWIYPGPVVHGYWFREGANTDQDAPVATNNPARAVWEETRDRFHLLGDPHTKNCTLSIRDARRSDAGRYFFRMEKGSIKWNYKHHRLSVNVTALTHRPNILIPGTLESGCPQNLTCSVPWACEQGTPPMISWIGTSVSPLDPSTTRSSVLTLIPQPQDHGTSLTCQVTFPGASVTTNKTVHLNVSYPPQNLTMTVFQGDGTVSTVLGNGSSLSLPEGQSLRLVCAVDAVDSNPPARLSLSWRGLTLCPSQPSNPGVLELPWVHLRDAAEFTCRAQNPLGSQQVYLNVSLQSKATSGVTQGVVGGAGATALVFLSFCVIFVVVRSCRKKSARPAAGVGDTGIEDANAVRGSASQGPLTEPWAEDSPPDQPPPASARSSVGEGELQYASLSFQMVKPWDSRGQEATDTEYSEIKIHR
# Chain of Protein translocase subunit SecA (Escherichia coli (strain K12)) (P10408 whole entry): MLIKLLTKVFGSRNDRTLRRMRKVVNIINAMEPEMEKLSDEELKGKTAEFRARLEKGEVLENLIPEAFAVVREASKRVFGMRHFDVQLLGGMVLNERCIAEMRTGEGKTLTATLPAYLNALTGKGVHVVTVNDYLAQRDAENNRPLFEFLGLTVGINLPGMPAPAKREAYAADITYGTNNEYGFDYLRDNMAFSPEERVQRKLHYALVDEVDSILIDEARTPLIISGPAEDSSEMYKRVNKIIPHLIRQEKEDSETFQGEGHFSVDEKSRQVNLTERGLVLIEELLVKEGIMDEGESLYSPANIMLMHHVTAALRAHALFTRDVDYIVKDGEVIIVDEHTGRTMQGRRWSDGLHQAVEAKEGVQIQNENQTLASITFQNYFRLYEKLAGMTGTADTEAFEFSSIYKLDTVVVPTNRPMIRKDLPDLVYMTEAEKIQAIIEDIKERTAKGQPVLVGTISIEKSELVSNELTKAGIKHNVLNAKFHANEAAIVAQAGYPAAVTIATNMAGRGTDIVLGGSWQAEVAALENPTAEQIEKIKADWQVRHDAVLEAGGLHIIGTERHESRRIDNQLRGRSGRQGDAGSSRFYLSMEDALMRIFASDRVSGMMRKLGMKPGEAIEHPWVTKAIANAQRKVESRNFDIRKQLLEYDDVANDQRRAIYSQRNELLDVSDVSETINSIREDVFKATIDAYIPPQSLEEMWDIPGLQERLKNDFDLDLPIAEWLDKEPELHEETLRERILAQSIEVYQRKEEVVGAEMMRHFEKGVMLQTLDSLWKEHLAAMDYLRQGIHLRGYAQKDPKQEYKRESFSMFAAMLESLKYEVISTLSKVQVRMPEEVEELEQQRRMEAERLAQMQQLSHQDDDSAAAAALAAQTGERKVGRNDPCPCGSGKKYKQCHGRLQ
# Chain of Chromo domain-containing protein 1 (Saccharomyces cerevisiae (strain ATCC 204508 / S288c) (Baker's yeast)) (P32657 whole entry, the tested form may be a part): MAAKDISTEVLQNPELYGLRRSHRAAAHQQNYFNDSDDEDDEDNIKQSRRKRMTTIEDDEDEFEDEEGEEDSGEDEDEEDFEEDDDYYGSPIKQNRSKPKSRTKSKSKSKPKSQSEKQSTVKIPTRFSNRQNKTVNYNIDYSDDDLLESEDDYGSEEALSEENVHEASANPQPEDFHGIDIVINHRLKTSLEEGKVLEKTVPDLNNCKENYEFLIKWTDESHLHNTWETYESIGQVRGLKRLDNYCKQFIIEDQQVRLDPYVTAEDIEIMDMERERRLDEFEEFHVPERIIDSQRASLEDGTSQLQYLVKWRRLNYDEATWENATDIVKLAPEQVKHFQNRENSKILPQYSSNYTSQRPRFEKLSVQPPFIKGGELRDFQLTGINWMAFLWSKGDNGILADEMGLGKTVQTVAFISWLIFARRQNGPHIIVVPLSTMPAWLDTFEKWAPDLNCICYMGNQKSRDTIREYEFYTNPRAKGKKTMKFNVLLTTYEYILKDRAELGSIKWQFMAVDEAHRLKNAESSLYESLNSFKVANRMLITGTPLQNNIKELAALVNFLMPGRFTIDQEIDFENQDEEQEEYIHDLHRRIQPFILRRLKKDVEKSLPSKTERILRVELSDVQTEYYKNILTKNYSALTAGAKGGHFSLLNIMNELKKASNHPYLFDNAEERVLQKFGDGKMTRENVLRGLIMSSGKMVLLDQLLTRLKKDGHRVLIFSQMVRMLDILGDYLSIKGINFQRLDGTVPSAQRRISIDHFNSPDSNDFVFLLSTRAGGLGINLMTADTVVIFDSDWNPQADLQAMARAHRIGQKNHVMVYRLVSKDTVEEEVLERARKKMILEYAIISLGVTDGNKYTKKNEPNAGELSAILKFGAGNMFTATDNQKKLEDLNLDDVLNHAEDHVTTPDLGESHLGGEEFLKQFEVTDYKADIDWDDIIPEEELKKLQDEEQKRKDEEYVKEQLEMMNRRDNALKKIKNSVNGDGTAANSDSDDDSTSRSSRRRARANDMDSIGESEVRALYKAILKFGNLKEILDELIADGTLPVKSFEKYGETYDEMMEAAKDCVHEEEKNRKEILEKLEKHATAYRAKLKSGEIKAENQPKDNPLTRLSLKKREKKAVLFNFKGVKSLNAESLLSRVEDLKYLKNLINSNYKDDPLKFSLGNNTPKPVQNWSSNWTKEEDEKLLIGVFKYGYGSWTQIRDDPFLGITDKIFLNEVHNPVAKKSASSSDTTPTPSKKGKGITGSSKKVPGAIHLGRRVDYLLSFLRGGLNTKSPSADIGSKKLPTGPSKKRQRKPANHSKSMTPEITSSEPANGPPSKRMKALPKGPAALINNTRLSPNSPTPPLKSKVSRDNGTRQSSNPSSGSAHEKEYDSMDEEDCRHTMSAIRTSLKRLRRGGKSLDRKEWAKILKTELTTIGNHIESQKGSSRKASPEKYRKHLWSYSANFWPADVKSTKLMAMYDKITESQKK
Structure (SMILES),Percent Effect [1],Percent Effect [2],Percent Effect [3],Percent Effect [4],Percent Effect [5],Percent Effect [6],Percent Effect [7],Percent Effect [8],Percent Effect [9],Percent Effect [10],Percent Effect [11],Percent Effect [12]
CNS(=O)(=O)Cc1ccc(CNc2cncc(-n3cccn3)n2)cc1,-1.63%,18.2%,3.34%,6.42%,5.24%,0%,16.1% and 14.8%,18.8%,7.77%,24.4%,-12.2%,–
COc1cccc(CNCc2c(C(C)C)nn(C)c2N(C)C)c1OC,2%,10.5%,-0.641%,-1.37%,-7.33%,2.68%,–,8.82%,3.43%,7.32%,-8.1%,16.2%
CC(C)c1nnc2n1CCN(C(=O)c1ccc(-n3cnnc3)cc1)C2,-9.19%,-10.4%,-7.99%,-9.83%,8.13%,-7.79%,–,0.957%,5.71%,18.8%,-23.7%,13.5%
COCCCC(=O)NS(=O)(=O)c1ccc2c(c1)OCCCO2,-3.41%,5.26%,-3.3%,9.85%,-7.94%,5.75%,–,0.992%,0.493%,-1.24%,4.1%,-0.0846%
Cc1occc1C(=O)N1CCC2(CC1)C(c1cnn(C)c1)CC(=O)N2C (stereo unspecified),-5.4%,13.5%,6.87%,-12.9%,-4.59%,1.59%,11.5% and 13.8%,15.9%,-11.9%,7.69%,-4.17%,–
CC(C)N(C)CC(=O)NC1CCc2nccn2C1 (stereo unspecified),-0.518%,-5.33%,4.88%,-4.8%,-4.38%,-5.21%,–,31.6%,-2.73%,-6.17%,2.61%,3.14%
CNc1nc(CNC(=O)Nc2cccc(F)c2C)cs1,-0.623%,-2.63%,-1.93%,5.4%,-1.32%,1.15%,–,8.24%,1.47%,-2.44%,5.82%,5.18%
COCCC(=O)N1CC[C@@H]2O[C@@H](C)C[C@H]2C1,-6.08%,8%,0.716%,0.473%,2.36%,-3.96%,–,15.7%,6.38%,11.5%,-7.49%,6.61%
Cc1ccc2c(n1)N(CCN(C)C)CCN(C(=O)c1ccc[nH]1)C2,-0.711%,10.7%,6.26%,-13%,-8.07%,1.63%,–,-6.38%,1.06%,3.85%,-1.69%,18.6%
COc1ccc(-c2nc(CN3CCOCS3(=O)=O)c(C)o2)cc1,-1.22%,8%,-8.87%,2.98%,-4.58%,-3.12%,–,10.4%,2.73%,8.64%,-5.54%,14.8%
CC(C)CC1SCC(=O)Nc2c1cnn2-c1ccc(F)cc1 (stereo unspecified),-4.89%,6.67%,1.34%,3.64%,4.91%,-3.35%,–,1.9%,6.35%,7.69%,-4.25%,2.03%

# From ChEMBL document CHEMBL3988442, “University of Dundee, Small-Polar-MMV Screening Library” (2021)
